Experimental findings from PubChem BioAssay (NCATS) are described below.

Molecules are shown by their SMILES. Records with an inconclusive call do not appear. Values without a mark were called inactive. Activity calls are given as the source filed them. Calls come from the whole dose curve; as a rule, active = well fitted curve in the direction sought with a large enough effect; inconclusive = small, poorly fitted or top-dose-only effect, or another doubt; inactive = no such curve, though single readings can be large or run the other way.
% is set by controls: 0 for no effect and ±100 for the full control effect; potency is the fitted concentration of half-maximal effect.

A short description of this experiment: qHTS Assay for Identifying Gametocytocidal Compounds (AID 743244).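 For max response: actives lower the fluorescent signal which means gametocytes are killed.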 Particulars: P. falciparum 3D7 stage III-V gametocytes, alamarBlue, 72 h; max response: hits give low values. The text has this: Malaria cases and deaths have dropped 50% in 29 countries since 2000 due to the combined effects of long-lasting insecticidal bednets, indoor residual spraying, and artemisinin-based combination therapies (ACTs). This success has raised hopes for malaria eradication and consequently stimulated interest in developing new reagents that block gametocyte transmission such as novel and safe gametocytocidal drugs. However, previous drug development efforts have focused primarily on the asexual parasites that cause symptoms, but not malaria transmission. Consequently, patients can remain infectious for weeks after the clearance of asexual parasites and clinical symptoms. To be transmitted from person to person via a mosquito, the parasites must switch from asexual to sexual development and produce male and female gametocytes. Malaria gametocytes consist of five stages (I, II, III, IV and V). The late stage gametocytes (III, IV and V) are difficult to be cultured in vitro and the long lifespan of mature gametocytes allows them being transmitted from host to mosquitoes unless they are completely eliminated by gametocytocidal agents. To identify gametocytocidal compounds which are capable of killing late stage P. falciparum gametocytes, a high throughput gametocyte viability assay was employed. This assay uses oxidoreduction indicator, alamarBlue, as a general measure of metabolic activity of gametocytes. Within live cells, the nonfluorescent resazurin is reduced to resorufin, a bright red fluorescence dye. Fluorescence decreases upon treatment of gametocytocidal compounds. P. falciparum gametocyte (3D7 strain) was used in this study.
The 1536-well gametocycidal viability assay was based on the previous method of Tanaka et al. Stage III-V gametocytes were tested against three compound libraries, including 4265 compounds from NCGC pharmaceutical collection, 400 from Malaria Box library, and 550 from an internal collection of kinase inhibitors. Briefly, 2.5 ul/well incomplete medium was dispensed into each well of 1,536-well plates using the Multidrop Combi followed by 23 nl compound transferring using the NX-TR Pintool (WAKO Scientific Solutions, San Diego, CA). Then, 2.5 ul/well of gametocytes was dispensed with a seeding density of 20,000 cells/well using the Multidrop Combi. The assay plates were incubated for 72 h at 37C with 5% CO2. After addition of 5 ul/well of 2X AlamarBlue dye (Life Technologies, cat. no. DAL1100), the plates were incubated for 24 h at 37C with 5% CO2 and then were read in a fluorescence detection mode (Ex = 525 nm, Em = 598 nm) on a ViewLux plate reader (PerkinElmer).
A general note: In qHTS, concentration-response curves come from the screen itself.
In the case of `CC1CC(=O)NN=C1c1ccc(NCC(C)(C)NCC(O)COc2cc(Cl)ccc2C#N)cc1` (stereo not given), the max response was 11.8%.

For the molecule `CN1CCC(N(Cc2cccs2)c2ccccc2)CC1`, the max response is 8.89%.

As to `O=[N+]([O-])c1ccc(O)c2ncccc12`, the Potency is 8.91 µM (active).

In the case of `CCNC(=O)NCCCOc1cccc(CN2CCCCC2)c1`, the max response was -8.1%.

With `Cc1cc(C(C)(C)C)c(O)c(C(C)(C)C)c1`, the max response was -17.9%.

For the molecule `O=C1NC(=O)/C(=C/c2ccc3c(c2)OC(F)(F)O3)S1`, the max response was -20.1%.

`CO[C@]1(NC(=O)CSC(F)F)C(=O)N2C(C(=O)O)=C(CSc3nnnn3CCO)CO[C@H]21`: the max response was 19.9%.

As to `Nc1ncnc2nc[nH]c12`, the max response is 3.66%.

Take `CCN1C(=O)c2ccccc2C1Nc1ccc(OCCN2CCCCC2)cc1` (stereo not given): the max response is -8.48%.

For `CN1C(CSCC(F)(F)F)Nc2cc(Cl)c(S(N)(=O)=O)cc2S1(=O)=O` (stereo not given), the max response was 2.14%.

On to `C[C@H]1C[C@@H]2[C@H]([C@@H](O)C[C@@]3(C)[C@H]2CC[C@]3(O)C(=O)CO)[C@@]2(C)C=CC(=O)C=C12`, for which the max response was -12.4%.

With `OCCOCCN1CCN(C(c2ccccc2)c2ccc(Cl)cc2)CC1` (stereo not given), the max response is -10.6%.

As to `CCO[C@H](Cc1ccc(OCCc2ccc(OS(C)(=O)=O)cc2)cc1)C(=O)O`, the max response is 6.84%.

As for `CO/N=C(/C(=O)N[C@@H]1C(=O)N2C(C(=O)OCOC(=O)C(C)(C)C)=C(C)CS[C@H]12)c1csc(N)n1`, the max response is -0.603%.

For the molecule `C[C@@]12CCC[C@H]1[C@@H]1CC[C@H]3C[C@@H](O)CC[C@]3(C)[C@H]1CC2`, the max response is 4.41%.

With `Cc1cccc(C)c1NC(=O)c1cc(S(N)(=O)=O)c(Cl)cc1O`, the max response was 11.8%.

Turning to `Cc1cc(OCCOCC[N+](C)(C)Cc2ccccc2)ccc1C(C)(C)CC(C)(C)C`, the Potency was 7.08 µM (active).

Consider `CCCCCC(=O)O[C@]1(C(C)=O)CC[C@H]2[C@@H]3CCC4=CC(=O)CC[C@]4(C)[C@H]3CC[C@@]21C`, for which the max response is 7.11%.

`O=C(Oc1ccccc1)c1ccccc1O`: the max response was 7.75%.

Consider `CCOC(=O)NNc1ccc(N(CC)CC(C)O)nn1` (stereo not given), for which the max response is 0.172%.

Turning to `CC(=O)N(CC(O)CO)c1c(I)c(C(=O)NCCO)c(I)c(C(=O)NCC(O)CO)c1I` (stereo not given), the max response was 13.7%.

In the case of `O=C(CO)[C@@H](O)[C@H](O)[C@@H](O)CO`, the max response is -0.255%.

With `O=[N+]([O-])c1ccc(-c2nc(-c3ccc(F)cc3)c(-c3ccncc3)[nH]2)cc1`, the max response is -10.7%.

With `CCC1=C[C@@H]2CN(C1)Cc1c([nH]c3ccccc13)[C@@](C(=O)OC)(c1cc3c(cc1OC)N(C)[C@H]1[C@@](O)(C(=O)OC)[C@H](OC(C)=O)[C@]4(CC)C=CCN5CC[C@]31[C@@H]54)C2`, the Potency was 11.2 µM (active).

Regarding `CC(NN)c1ccccc1` (stereo not given), the max response was -6.49%.

`CC(=O)CC/C=C(\C)CC/C=C(\C)CC/C=C(\C)CCC=C(C)C`: the max response is -1.07%.

As to `COC(=O)C1=CO[C@@H](O)[C@@H]2C(CO)=CC[C@H]12`, the max response was 18%.

For `CCOC(=O)c1ccc(OCCN2C[C@H](O)[C@@H](O)[C@H](O)[C@H]2CO)cc1`, the max response was -1.08%.

With `COc1cc(C=O)ccc1O`, the max response is 16.9%.

Turning to `CC(C)(C)c1nnc(NS(=O)(=O)c2ccccc2)s1`, the max response is 0.521%.

Consider `Nc1ncnc2n[nH]c(Nc3ccc(F)cc3)c12`, for which the max response is 6.51%.

For `NCC(=O)O`, the max response is -6.74%.

Regarding `CN1CCCN=C1/C=C/c1cccs1`, the max response is 3.61%.

For `Cc1ccc(/C=N/n2c(-c3ccccc3)csc2=S)cc1`, the max response is -23%.

As for `Cn1cc(S(C)=O)c(=O)c2ccc(F)cc21` (stereo not given), the max response was -4.53%.

On to `CCOC(=O)NNc1nncc2ccccc12`, for which the max response is -13.4%.

Consider `C[C@H](CN1CCCC1)C(=O)c1ccc(C(F)(F)F)cc1`, for which the max response is 15.3%.

On to `COc1cccc2c1[C@@H]1CN(CCCCn3c(=O)[nH]c4c(sc5ncc(-c6ccccc6)nc54)c3=O)C[C@@H]1CO2`, for which the max response was 22.3%.

Consider `N[C@@H](Cc1cc(I)c(O)c(I)c1)C(=O)O`, for which the max response was 18.2%.

On to `CN1C(=O)c2ccccc2C1=O`, for which the max response was 10.3%.
